Source: PubChem BioAssay (NCATS)
Inconclusive results are not listed. Calls of active or inactive are those of the source. Calls come from the whole dose curve; as a rule, active = well fitted curve in the direction sought with a large enough effect; inconclusive = small, poorly fitted or top-dose-only effect, or another doubt; inactive = no such curve, though single readings can be large; an effect the other way counts as inactive or inconclusive.

Legend:
[1] = biological target: Luciferin 4-monooxygenase (Photinus pyralis) (UniProt P08659); assay: Biochemical firefly luciferase enzyme assay for NPC (AID 624030);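 note: purified P. pyralis luciferase at 10 nM with luciferin and ATP substrate; nearly all actives have a fitted effect of over 70% in size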
Summary of the method: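 Purified P. pyralis luciferase at 10 nM in 50 mM Tris Acetate (final), luminescence read within 5 minutes of enzyme addition to compounds. Activity normalised to PTC124 versus DMSO; concentration-response curves classed by r2, magnitude and activity.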

[2] = S16 Schwann cell PMP22 intronic element firefly luciferase assay (AID 624032); note: potency is the fitted concentration of half-maximal effect; nearly all actives have a fitted effect of over 30% in size
Summary of the method: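 Rat S16 Schwann cells stably carrying firefly luciferase driven by a PMP22 intronic element, in 10% FBS, treated 24 h at 37 C. ONE-Glo luminescence normalized to PTC124 control and DMSO (0%); curves classed by r2, magnitude and activity.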

7G8 = assay: qHTS profiling for inhibitors of Plasmodium falciparum proliferation (AID 504749); note: potency is the fitted concentration of half-maximal effect; nearly all actives have a fitted effect of over 60% in size; details: P. falciparum in erythrocytes, SYBR Green DNA, 72 h; series mostly up to 12.8 µM
Summary of the method: (§1)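 Each compound contacts P. falciparum-infected red blood cells for 72 h at 37 C; lysis buffer (Tris, EDTA, saponin, Triton X, SYBR Green I) is added and fluorescence measured next morning; values normalized to controls.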

CP260 = assay: as above; details: P. falciparum in erythrocytes, SYBR Green DNA, 72 h; series mostly up to 12.8 µM
Summary of the method: as §1

CP268 = assay: as above; details: P. falciparum in erythrocytes, SYBR Green DNA, 72 h; series mostly up to 12.8 µM
Summary of the method: as §1

CP315 = assay: as above; details: P. falciparum in erythrocytes, SYBR Green DNA, 72 h; series mostly up to 12.8 µM
Summary of the method: as §1

DIV14 = assay: as above; details: P. falciparum in erythrocytes, SYBR Green DNA, 72 h; series mostly up to 12.8 µM
Summary of the method: as §1

TAB165 = assay: as above; details: P. falciparum in erythrocytes, SYBR Green DNA, 72 h; series mostly up to 12.8 µM
Summary of the method: as §1

Measured: Potency

Chain of Luciferin 4-monooxygenase (Photinus pyralis) (P08659 whole entry, looked up): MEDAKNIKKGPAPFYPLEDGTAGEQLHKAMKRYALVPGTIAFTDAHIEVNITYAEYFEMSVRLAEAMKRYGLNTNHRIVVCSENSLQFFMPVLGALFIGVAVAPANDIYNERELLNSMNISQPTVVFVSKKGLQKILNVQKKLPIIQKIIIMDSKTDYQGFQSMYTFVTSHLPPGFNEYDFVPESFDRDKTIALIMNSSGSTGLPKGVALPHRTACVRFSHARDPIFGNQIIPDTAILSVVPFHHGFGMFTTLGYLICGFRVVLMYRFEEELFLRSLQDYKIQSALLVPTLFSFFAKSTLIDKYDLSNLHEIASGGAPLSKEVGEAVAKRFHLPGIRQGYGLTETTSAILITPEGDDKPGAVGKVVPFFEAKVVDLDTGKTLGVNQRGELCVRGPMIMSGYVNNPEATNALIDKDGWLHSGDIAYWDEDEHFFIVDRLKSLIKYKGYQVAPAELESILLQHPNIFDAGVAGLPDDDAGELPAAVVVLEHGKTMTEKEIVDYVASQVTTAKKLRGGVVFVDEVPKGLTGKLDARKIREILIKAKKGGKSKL

Cc1cc(/C=C\c2ccc3cc(N(C)C)ccc3[n+]2C)c(C)n1-c1ccccc1
active: [2] 30.9 nM | 7G8 398 nM | CP260 355 nM | CP268 4050 nM | CP315 2030 nM | DIV14 2870 nM | TAB165 794 nM
inactive: [1]
